Bioassay records from PubChem BioAssay.
Shown are actives, neighbours in structure and some others; about 6.5% of the full set was active somewhere.
Marburg entry inh = qHTS for inhibitors of binding or entry into cells for Marburg Virus; Marburg virus pseudotyped entry inhibition, cell reporter; Potency, µM (doses to about 37.8 µM), without a hit: top-dose activity change, negative = inhibition, actives largely listed as inhibitors; 300,000 compounds, 1.8% hits; AID 540276, 2011; calls by dose curve; tested in HEK293 cells; also: potency is read from the fitted curve at half-maximal effect
Lassa entry inh = qHTS for Inhibitors of binding or entry into cells for Lassa Virus; Lassa virus pseudotype entry inhibition, cell reporter; Potency, µM (doses to about 37.9 µM), inactives show at the highest dose activity change, negative = inhibition, usual class: inhibitors; AID 540256, 2011; 300,000 compounds, 1.2% hits; calls by dose curve; tested in HEK293 cells; also: potency is read from the fitted curve at half-maximal effect; nearly all actives have a fitted effect of over 50% in size
Vaccinia mCherry = qHTS for Stage-Specific Inhibitors of Vaccinia Orthopoxvirus: mCherry Reporter Primary qHTS. Vaccinia virus mCherry reporter infection, fluorescence. Potency, µM (highest dose often 36.5 µM), for the others: at the top dose activity change, negative = inhibition, most hits filed as inhibitors. 310,000 compounds, 0.63% hits; calls by dose curve; tested in A549 cells; also: potency is read from the fitted curve at half-maximal effect; nearly all actives have a fitted effect of over 35% in size
HCMV antiviral = qHTS Assay for inhibitors of the human cytomegalovirus (HCMV). HFF cells, HCMV-luciferase reporter, 72 h; hits give low values. activity change, negative = inhibition, % at 57.5 µM. 410,000 compounds, 4.5% hits. AID 1259415, 2018; in the data active = activity change below about -60%; inconclusive = no clear call, values can overlap the other calls; inactive = above about -39%
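Compounds were evaluated in HFFs infected with an HCMV luciferase reporter virus (MOI 1 PFU/cell). Luciferase in lysates collected 72 h post infection served as the replication measure.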
FMDV antiviral = High Throughput Screening for Foot and Mouth Disease Virus Antivirals. AID 1159524, 2015. 410,000 compounds, 1.2% hits. Potency, µM (titrated, usually from 57.9 µM), for the others: at the top dose activity change, negative = inhibition, most hits filed as inhibitors. FMDV antiviral cell-based qHTS; calls by dose curve; tested in HEK293T cells; also: read-out not given here; potency is read from the fitted curve at half-maximal effect; nearly all actives have a fitted effect of over 45% in size
VACV Venus inh = qHTS for Stage-Specific Inhibitors of Vaccinia Orthopoxvirus: Venus Reporter Primary qHTS | Potency, µM (top dose mostly 36.5 µM), for inactives: top-dose activity change, negative = inhibition, usual class: inhibitors | AID 720580, 2013 | 330,000 compounds, 0.46% hits | Vaccinia virus Venus reporter expression, fluorescence; calls by dose curve; tested in A549 cells; also: potency is read from the fitted curve at half-maximal effect; nearly all actives have a fitted effect of over 30% in size
Numbers without * were called inactive; i = inactive; ? = inconclusive; . = no result given; + = active, no number; ! = repeats disagree; [ ] = another dose, or the depositor's remark. % is scaled to controls: 0 for no effect and ±100 for the full control effect.

SMILES | Marburg entry inh | Lassa entry inh | Vaccinia mCherry | HCMV antiviral | FMDV antiviral | VACV Venus inh
CCCC(=O)Nc1ccc(Oc2ccc(NC(=O)CCC)cc2)cc1 | 2% | 2% | . | 6 | -5% | .
Cc1cc(/C=C2\SC(=Nc3ccccc3)NC2=O)c(C)n1-c1ccc(S(N)(=O)=O)cc1 | 8.9µM* | ? | . | -96* | ? | ?
COc1cc(/C=N/NC(=O)c2nnn(-c3nonc3N)c2C(C)C)ccc1OCc1ccccc1 | . | . | . | -29 | ? | .
COc1ccc2c(c1)c1c(c(=O)n(-c3ccccc3)c(=O)n1CC(=O)Nc1ccc(F)cc1)n2C | . | 18%[46.1 µM] | 6% | 1 | -16% | 0%
NC(=O)c1sc(-n2cnc3ccccc32)cc1OCc1ccccc1Br | . | 8.9µM* | . | . | . | .
Cc1cccc(C(=O)NC(=S)NNC(=O)Cc2ccccc2)c1 | 1% | 17% | -26% | -84* | -26% | -7%
COC(=O)C(C(C)=O)[C@@H](NC(=O)NCc1ccccc1)c1ccccc1 (some centres not stated) | 25%[14.2 µM] | . | . | . | . | .
CC(=O)c1ccc(S(=O)(=O)N2CCN(c3ccnc4cc(Cl)ccc34)CC2)cc1 | . | . | -30% | -70* | ? | -24%
CN(C)c1ccc(/C=N/NC(=S)NCc2ccccc2)cc1 | -1% | 0.28µM* | -3% | -19 | 21% | -11%
CCOc1ccc(C2C3=C(Nc4nc(N)[nH]c(=O)c42)c2ccccc2C3=O)cc1 (configuration not stated) | ? | 25% | i | -22 | 7% | -6%
Cc1cc(C)n(-c2ccc(C(=O)Nc3ccc(S(=O)(=O)N(C)C)cc3)cc2)n1 | ? | ? | -4% | -97* | ? | -22%
O=C(C=Cc1ccccn1)c1ccccc1O | -23%[46.1 µM] | -13%[46.1 µM] | -6% | -80* | ? | 2%
Nc1nc(CN2CCCCCC2)nc(Nc2ccc(F)cc2)n1 | 4%[46.1 µM] | 8% | -8% | 10 | -6% | 0%
O=c1cc(-c2ccc(O)cc2)oc2ccc3ccccc3c12 | . | . | . | -86* | 5.6µM* | .
COc1ccc(Cl)cc1C(=O)NCCS(=O)(=O)N1CCN(c2ccccc2OC)CC1 | . | -13%[46.1 µM] | ? | -20 | 8.9µM* | -27%
COc1ccc(CCNC(=O)c2ccc3c(c2)N(Cc2ccc(F)cc2)CCS3)c(OC)c1 | 7.9µM* | -30%[46.1 µM] | -9% | -38 | -16% | -15%
CCc1nc2ccc(C(=O)NCc3ccc(N(C)C)cc3)cc2nc1CC | . | -11%[46.1 µM] | -14% | -5 | 26% | -15%
CCOc1ccc(NS(=O)(=O)c2cccc(C(=O)N3CCN(C/C=C/c4ccccc4)CC3)c2)cc1 | ? | ? | i | ? | 28µM* | ?
CCN(C(=O)COC(=O)CNC(=O)C12CC3CC(CC(C3)C1)C2)C1CCS(=O)(=O)C1 (configuration not stated) | 15% | 5% | i | -102* | 0% | -7%
CC(=O)Nc1ccc2c(CSc3nnc(-c4cccnc4)n3-c3ccc(C)cc3C)cc(=O)oc2c1 | -14% | ? | -16% | -20 | -11% | -15%
COc1ccccc1N1CCN(CC(O)COc2cccc3ccccc23)CC1 (configuration not stated) | ? | 21µM*! | -13% | 17 | -17% | -14%
Cc1nc(-c2ccc(C)c(N3CCN(C(=O)Nc4cccc(Cl)c4C)CC3)c2)no1 | . | -11%[46.1 µM] | -14% | -88* | ? | ?
Cc1c(C(=O)Nc2cccc(C(F)(F)F)c2)sc2nc[nH]c(=O)c12 | . | -15%[46.1 µM] | -7% | 8 | 0% | -20%
COC(=O)c1cc(CSc2nc3ccccc3c(=O)n2C)oc1C | ? | ? | -14% | -74* | ? | -5%
Cc1ccc(NC(=O)c2sc(Cl)nc2C)c(C)c1 | 1% | 2% | 11µM* | 6 | 23% | ?
SMILES | Marburg entry inh | Lassa entry inh | Vaccinia mCherry | HCMV antiviral | FMDV antiviral | VACV Venus inh
Cc1cn2c(=O)cc(COc3ccc(NC(=O)c4ccc(C(C)(C)C)cc4)cc3)nc2s1 | 22%[46.1 µM] | 19%[46.1 µM] | -27% | -20 | -12% | ?
O=C(NCCC1=CCCCC1)c1coc(=O)c(Br)c1 | 5% | -12% | i | -103* | -25% | -12%
CCOC(=O)[C@]12Cc3ccc(C)cc3[C@H]1N(C1CCCCC1)C(=O)c1ccccc12 | . | . | ? | -101* | 6.3µM* | ?
O=C(Nc1cc(C(=O)N2CCN(CCO)CC2)c2c(c1)ncn2C1CCCC1)c1ccccc1 | . | . | -3% | . | -12% | 0%
CCOc1ccc(CCNC(=O)Cn2ncn3c(cc4ccccc43)c2=O)cc1OCC | 17%[46.1 µM] | . | -11% | -11 | -6% | -10%
Cc1ccc2oc(=O)c3cc(C(=O)Nc4ccccc4C(N)=O)sc3c2c1 | 12%[46.1 µM] | 2%[46.1 µM] | -5% | 6 | 12% | 1%
C/C(N)=C(/C#N)C(=O)CSc1nnc(COc2ccccc2Cl)o1 | 1% | -1%[46.1 µM] | 7.9µM* | 2 | 29% | ?
C=CCN(C(=O)CSc1nc2c(sc3ccccc32)c(=O)n1CCN(CC)CC)c1ccccc1 | ? | ? | -28% | -67* | ? | ?
CC(=O)c1ccc(F)c(-c2cc(C)cc3c2OC(CNC(=O)Cc2ccc4c(c2)OCO4)C3)c1 (configuration not stated) | . | . | -7% | . | -8% | -7%
Cc1noc(C)c1CSCC(=O)N1CCN(c2ccc(F)cc2)CC1 | ? | -15% | ? | -60* | ? | -25%
C(=N\Nc1nc2ccccc2s1)/c1ccccn1 | ? | 0.89µM* | 13µM* | -97* | 3.5µM* | ?
CCc1ccc(NC(=O)CSC2=C(C#N)C(c3ccco3)C3=C(CCCC3=O)N2)cc1 (configuration not stated) | -29% | ? | -21% | -10 | -15% | -17%
CC1=Nc2cc(C(=O)NCCc3ccc(Cl)cc3)ccc2Sc2ccc(C)cc21 | 7.9µM* | ? | ? | -65* | -2% | ?
COc1cccc(NC(=O)Nc2cc(Cl)ccc2C)c1 | ? | -29% | i | -60* | -20% | -25%
c1ccc2oc(C3=NNC(=NC4CC4)SC3)cc2c1 | 1.8µM* | 7.3µM* | . | ? | -54% | .
CC(C)CON=C1C[C@@H](O)[C@@H](O)[C@@H]2[C@H]3C(=O)N(C4CCCCC4)C(=O)[C@@H]3CC[C@@H]12 | -20%[14.2 µM] | -26%[14.3 µM] | . | . | . | .
CC(C)CC(=O)Nc1nnc(SCC(=O)Nc2nccs2)s1 | 27% | -4% | -22% | -63* | -11% | -7%
CC(=O)Nc1ccc(OCC(=O)N2CCC(Cc3ccccc3)CC2)cc1 | -6%[46.1 µM] | -2% | 2% | 5 | ? | -1%
COc1ccc(OC)c(NC(=O)c2ccc3c(=O)n(CCc4ccccc4)c(=S)[nH]c3c2)c1 | ? | ? | -10% | ? | 0.79µM* | -9%
CCC1CSC(=Nc2ccc(C)cc2)N1C(=O)CN1C(=O)NC2(CCCC2)C1=O (configuration not stated) | ? | 10µM* | ? | 173 | 7% | ?
Cc1ccc(S(=O)(=O)c2nnn3c2nc(NCc2ccc(F)cc2)c2sccc23)cc1C | . | -28%[46.1 µM] | -29% | -27 | -9% | ?
Cc1cccc(C(=O)NCC2Cc3cc(F)cc(-c4cnccn4)c3O2)n1 (configuration not stated) | . | . | -7% | . | -15% | 1%
COc1ccc(OC[C@@H]2CC3[C@@H](c4ccc(Br)cc4)[C@H](C)CC[C@H]3C(=O)O2)cc1 (some centres not stated) | -5%[14.2 µM] | . | . | . | . | .
